Results from PubChem BioAssay (NCATS).
Several values for one entry are separate records, joined by “and”; a condition that tells them apart may be missing. Equal values may be shown once. Inconclusive results are not listed. Unmarked numbers belong to inactive results. Activity calls are given as the source filed them. Calls come from the whole dose curve; as a rule, active = well fitted curve in the direction sought with a large enough effect; inconclusive = small, poorly fitted or top-dose-only effect, or another doubt; inactive = no such curve, though single readings can be large; an effect the other way counts as inactive or inconclusive.

Tests used:
OV90 = test: Primary qHTS to identify gynecologic anti-cancer compounds using libraries of approved drugs and bioactive compounds (AID 1345084); conditions: Gynecologic cancer cell panel viability, ATPlite luminescence, 48 h; series mostly up to 57.5 µM; note: nearly all actives have a fitted effect of over 55% in size; note: potency is the fitted concentration of half-maximal effect
Outline: (§1)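 Five-point cytotoxicity, 48 h drug exposure at 37 C, 5% CO2, on cells seeded 16 h beforehand. ATP content read by ATPlite luminescence.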

PA-1 = test: as above; conditions: Gynecologic cancer cell panel viability, ATPlite luminescence, 48 h; series mostly up to 57.5 µM
Outline: as §1

Tov112D = test: as above; conditions: Gynecologic cancer cell panel viability, ATPlite luminescence, 48 h; series mostly up to 57.5 µM
Outline: as §1

[1] = qHTS assay to identify inhibitors of the type 1 interferon - major histocompatibility complex class I in skeletal muscle: Counter screen cell viability and HiBit confirmation (AID 1347412); conditions: iHSKM muscle cells + IFN-b, HiBiT or CellTiter-Glo, 24 h; for activity change, negative = inhibition: at 45.9 µM (top of the series); note: potency is the fitted concentration of half-maximal effect; for all read-outs here: nearly all actives have a fitted effect of over 60% in size
Outline: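 Luminescence read-out: Nano-Glo HiBiT lytic signal from C-terminally HiBiT-tagged HLA-B in CRISPR-edited human myoblasts, plus CellTiter Glo ATP as viability counter screen. IFN-beta 4.0 ng/ml; 24 hrs treatment at 37 C, 5% CO2.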

Tov-21-G = test: Primary qHTS to identify gynecologic anti-cancer compounds using libraries of approved drugs and bioactive compounds (AID 1345084); conditions: Gynecologic cancer cell panel viability, ATPlite luminescence, 48 h; series mostly up to 57.5 µM; note: nearly all actives have a fitted effect of over 55% in size; note: potency is the fitted concentration of half-maximal effect
Outline: as §1

SKOV3 = test: as above; conditions: Gynecologic cancer cell panel viability, ATPlite luminescence, 48 h; series mostly up to 57.5 µM
Outline: as §1

[2] = Drug repurposing screens with cells derived from glioblastoma tumor samples (AID 1345199); conditions: GBM patient neurospheres viability, ATP luminescence, 48 h; note: nearly all actives have a fitted effect of over 40% in size
Outline: (§2)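 Four patient lines of CD133+ GBM neurospheres were screened at several concentrations; hits were retested in those lines plus three slower-growing GBM lines, using 48-hour treatment and ATP-based viability.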

astro = test: as above; conditions: viability, ATP luminescence, 48 h; series mostly up to 45.9 µM
Outline: as §2
% is set by controls: 0 for no effect and ±100 for the full control effect.

Question: Which Potency (OV90) does the source give for `COC(=O)Nc1nc2ccc(C(=O)c3ccc(F)cc3)cc2[nH]1` here?
Answer: inactive

Question: What about the Potency (PA-1) of the same compound?
Answer: 2 µM (active)

Question: What about the Potency (Tov112D) of the same compound?
Answer: 3.55 µM (active)

Question: And the activity change, negative = inhibition ([1]; Viability)?
Answer: -28.8%

Question: Which Potency (OV90) does the source give for `CCc1c2c(nc3ccc(O)cc13)-c1cc3c(c(=O)n1C2)COC(=O)[C@]3(O)CC` here?
Answer: 1.78 µM (active)

Question: And the Potency (Tov-21-G)?
Answer: 3.16 µM (active)

Question: What about the Potency ([1]; HiBiT) of the same compound?
Answer: 1.4 µM (active)

Question: And the activity change, negative = inhibition ([1]; Viability)?
Answer: -11.1%

Question: Which Potency (PA-1) does the source give for `COc1cc2nccc(Oc3ccc(NC(=O)C4(C(=O)Nc5ccc(F)cc5)CC4)cc3)c2cc1OC` here?
Answer: 7.94 µM (active)

Question: With `Cc1[nH]nc2ccc(-c3cncc(OC[C@@H](N)Cc4ccccc4)c3)cc12` as the compound, how does the Potency (OV90) read?
Answer: 3.55 µM (active)

Question: And the Potency (PA-1)?
Answer: 3.55 µM (active)

Question: And the Potency (Tov-21-G)?
Answer: 2.82 µM (active)

Question: And the Potency (Tov112D)?
Answer: 2 µM (active)

Question: And the Potency ([1]; HiBiT)?
Answer: 0.991 µM (active)

Question: What about the activity change, negative = inhibition ([1]; Viability) of the same compound?
Answer: -12.9%

Question: Which Potency (OV90) does the source give for `CC(C)CC(=O)Nc1n[nH]c2c1CN(C(=O)C1CCN(C)CC1)C2(C)C` here?
Answer: 7.94 µM (active)

Question: What about the Potency (PA-1) of the same compound?
Answer: 0.447 µM (active)

Question: What about the Potency (Tov112D) of the same compound?
Answer: 7.94 µM (active)

Question: What about the Potency ([1]; HiBiT) of the same compound?
Answer: 0.701 µM (active)

Question: What about the activity change, negative = inhibition ([1]; Viability) of the same compound?
Answer: 10.8%

Question: Which Potency (OV90) does the source give for `CC[C@@H]1C(=O)N(C)c2cnc(Nc3ccc(C(=O)NC4CCC(N5CCN(CC6CC6)CC5)CC4)cc3OC)nc2N1C(C)C` (some centres not stated) here?
Answer: 15.8 µM (active) and 12.6 µM (active)

Question: And the Potency (PA-1)?
Answer: 0.251 µM (active)

Question: What about the Potency ([1]; HiBiT) of the same compound?
Answer: 6.25 µM (active)

Question: Which Potency (OV90) does the source give for `CC(C)Nc1cc(C(F)(F)F)cc2nc(NC(=O)c3cccnc3)nn12` here?
Answer: inactive

Question: And the Potency (SKOV3)?
Answer: inactive

Question: What about the Potency (Tov-21-G) of the same compound?
Answer: inactive

Question: Which Potency (PA-1) does the source give for `COc1cc2c(cc1-c1c(C)noc1C)ncc1[nH]c(=O)n([C@H](C)c3ccccn3)c12` here?
Answer: inactive

Question: And the activity change, negative = inhibition ([1]; Viability)?
Answer: 1.25%

Question: What does the source list for `COc1c(OCCCN2CCOCC2)ccc2c3n(c(=NC(=O)c4cnc(N)nc4)nc12)CCN3`?
Answer: Potency (PA-1): 0.631 µM (active); Potency (SKOV3): 0.0631 µM (active); activity change, negative = cytotoxicity (Tov112D): -17.3% [at 11.6 µM]

Question: Which Potency (PA-1) does the source give for `N#CCNC(=O)c1ccc(-c2ccnc(Nc3ccc(N4CCOCC4)cc3)n2)cc1` here?
Answer: 14.1 µM (active)

Question: And the Potency (Tov-21-G)?
Answer: 14.1 µM (active)

Question: What about the Potency (Tov112D) of the same compound?
Answer: inactive

Question: And the Potency ([1]; HiBiT)?
Answer: 4.43 µM (active)

Question: What about the activity change, negative = inhibition ([1]; Viability) of the same compound?
Answer: -6.53%

Question: What does the source list for `Cc1coc2c1C(=O)C(=O)c1c-2ccc2c1CCCC2(C)C`?
Answer: Potency (PA-1): inactive; Potency (Tov112D): inactive

Question: For `CNc1nccc(-c2cccnc2Oc2cc(C(=O)Nc3cccc(C(F)(F)F)c3)ccc2C)n1`, which Potency (SKOV3) is on record?
Answer: 28.2 µM (active)

Question: What about the Potency (Tov-21-G) of the same compound?
Answer: 28.2 µM (active)

Question: What does the source list for `Nc1ccccc1NC(=O)c1ccc(CNc2nccc(-c3cccnc3)n2)cc1`?
Answer: Potency (PA-1): 0.708 µM (active); Potency (SKOV3): 3.98 µM (active); Potency (Tov-21-G): 2.82 µM (active); Potency (Tov112D): 3.55 µM (active); Potency ([1]; HiBiT): 3.94 µM (active); activity change, negative = inhibition ([1]; Viability): 3.24%

Question: With `OCCCNc1cc(-c2ccnc(Nc3cccc(Cl)c3)n2)ccn1` as the compound, how does the Potency (PA-1) read?
Answer: 0.1 µM (active)

Question: What about the Potency (Tov-21-G) of the same compound?
Answer: 0.158 µM (active)

Question: And the Potency (Tov112D)?
Answer: 0.316 µM (active)

Question: What about the Potency ([1]; HiBiT) of the same compound?
Answer: 0.125 µM (active)

Question: What about the activity change, negative = inhibition ([1]; Viability) of the same compound?
Answer: 15.1%

Question: For `COc1cccc2nc(-c3cccs3)nc(NN3C(=O)C=C(C)C3=O)c12`, which Potency (PA-1) is on record?
Answer: 1.58 µM (active)

Question: What about the Potency (Tov112D) of the same compound?
Answer: 0.891 µM (active)

Question: And the Potency ([1]; HiBiT)?
Answer: 2.79 µM (active)

Question: And the activity change, negative = inhibition ([1]; Viability)?
Answer: 41.4%

Question: What does the source list for `CCS(=O)(=O)c1cccc(-c2cc(C(=O)NC3CCN(C)CC3)c(C)c3[nH]c4ncc(C)cc4c23)c1`?
Answer: Potency (PA-1): 1.26 µM (active); Potency (SKOV3): 5.62 µM (active); Potency (Tov112D): 2 µM (active); Potency ([1]; HiBiT): 2.79 µM (active)

Question: For `COc1ccc(F)c(F)c1C(=O)c1cnc(NC2CCN(S(C)(=O)=O)CC2)nc1N`, which Potency (PA-1) is on record?
Answer: 2.51 µM (active)

Question: What about the Potency (Tov112D) of the same compound?
Answer: 7.94 µM (active)

Question: And the Potency ([1]; HiBiT)?
Answer: 1.11 µM (active)

Question: And the activity change, negative = inhibition ([1]; Viability)?
Answer: 14.1%

Question: With `COC(=O)c1ccc2c(C(=Nc3ccc(N(C)C(=O)CN4CCN(C)CC4)cc3)c3ccccc3)c(O)[nH]c2c1` as the compound, how does the Potency (SKOV3) read?
Answer: inactive

Question: And the Potency (Tov112D)?
Answer: inactive

Question: What does the source list for `CS(=O)(=O)N1CCN(Cc2cc3nc(-c4cccc5[nH]ncc45)nc(N4CCOCC4)c3s2)CC1`?
Answer: Potency (SKOV3): 2.51 µM (active); Potency (Tov112D): inactive

Question: For `c1ccc2c(CCNc3ccc(Nc4ccncc4)cc3)c[nH]c2c1`, which Potency (PA-1) is on record?
Answer: 10 µM (active)

Question: And the Potency (Tov-21-G)?
Answer: inactive

Question: What about the activity change, negative = inhibition ([1]; HiBiT) of the same compound?
Answer: 19.8%

Question: What about the activity change, negative = inhibition ([1]; Viability) of the same compound?
Answer: -28.3%

Question: For `Cn1cc(-c2[nH]c3cc(NC(=O)[C@H](N)C4CCCCC4)cc4c3c2C=NNC4=O)cn1`, which Potency (SKOV3) is on record?
Answer: 7.08 µM (active)

Question: And the Potency (Tov-21-G)?
Answer: 10 µM (active)

Question: With `CCn1nnc2c(N3CCOCC3)nc(-c3ccc(NC(=O)Nc4ccc(C(=O)N5CCN(C)CC5)cc4)cc3)nc21` as the compound, how does the Potency (PA-1) read?
Answer: 0.398 µM (active)

Question: What about the Potency (SKOV3) of the same compound?
Answer: 0.316 µM (active)

Question: What about the Potency (Tov-21-G) of the same compound?
Answer: 0.224 µM (active)

Question: And the Potency ([1]; Viability)?
Answer: 0.991 µM (active)

Question: With `Cc1cnc(-c2cnc(NCCNc3ccc(C#N)cn3)nc2-c2ccc(Cl)cc2Cl)[nH]1` as the compound, how does the Potency (PA-1) read?
Answer: inactive

Question: And the Potency (SKOV3)?
Answer: inactive

Question: And the Potency (Tov-21-G)?
Answer: inactive

Question: And the Potency (Tov112D)?
Answer: inactive

Question: What does the source list for `CC(=O)Nc1nc(C)c(-c2ccc(Cl)c(S(=O)(=O)NCCO)c2)s1`?
Answer: Potency (PA-1): 15.8 µM (active); Potency (SKOV3): 11.2 µM (active)

Question: Which Potency (Tov-21-G) does the source give for `CC1(C)CCC(c2ccc(Cl)cc2)=C(CN2CCN(c3ccc(C(=O)NS(=O)(=O)c4ccc(N[C@H](CCN5CCOCC5)CSc5ccccc5)c(S(=O)(=O)C(F)(F)F)c4)cc3)CC2)C1` here?
Answer: inactive

Question: With `CCN(CC)CCNC(=O)c1ccc2nc(-c3ccccc3)c(-c3ccc(CN4CCC(n5c(=O)[nH]c6ccccc65)CC4)cc3)nc2c1` as the compound, how does the Potency (PA-1) read?
Answer: inactive

Question: And the Potency (Tov-21-G)?
Answer: inactive

Question: What about the Potency (Tov112D) of the same compound?
Answer: inactive

Question: With `Cc1nc2ccc(CN(C)c3ccc(C(=O)N[C@@H](CCC(=O)O)C(=O)O)s3)cc2c(=O)[nH]1` as the compound, how does the Potency (SKOV3) read?
Answer: inactive

Question: What about the Potency (Tov112D) of the same compound?
Answer: 0.316 µM (active)

Question: And the activity, negative = cell killing ([2]; at 45.9 µM (top of the series), tumour line D)?
Answer: -5.32% and -11.6%

Question: And the activity, negative = cell killing ([2]; at 46.1 µM (top of the series), tumour line C)?
Answer: 0.947% and 1.27%

Question: What about the Potency (astro) of the same compound?
Answer: inactive
